Results: PubChem BioAssay (Tox21)
Inconclusive results are not listed. Activity calls are given as the source filed them. Unless noted, calls follow the shape of the dose curve; as a rule, active = well fitted curve in the direction sought with a large enough effect in the repeat runs; inconclusive = weak or mixed curves; inactive = no such curve, though single readings can be large; an effect the other way counts as inactive or inconclusive.

What was measured:
[1] = qHTS assay for small molecule agonists of the p53 signaling pathway (AID 651631; calls by dose curve; also: nearly all actives have a fitted effect of over 15% in size); settings: HCT-116 p53RE-bla reporter, beta-lactamase FRET ratio, 16 h; series mostly up to 73.3 µM
Procedure, shortened: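 Beta-lactamase reporter activity under p53 response elements was quantified in HCT-116 cells by FRET fluorescence, following 16 h incubation with test compounds at 37 °C and 2 h substrate development at room temperature.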

[2] = qHTS assay for small molecules that induce genotoxicity in human embryonic kidney cells expressing luciferase-tagged ATAD5 (AID 651632); settings: HEK293T ATAD5-luciferase induction, 16 h; series mostly up to 83.3 µM; also: nearly all actives have a fitted effect of over 15% in size
Procedure, shortened: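 Luminescence read-out: after 16 hr compound exposure at 37C, ATAD5-luciferase HEK293T cells received Amplite, 30 min RT, then CCD imaging. A rise in signal marks genotoxic stress.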

[3] = qHTS assay for small molecule agonists of the p53 signaling pathway - cell viability (AID 651633; calls by dose curve; also: nearly all actives have a fitted effect of over 30% in size); settings: p53RE-bla HCT-116 viability, ATP luminescence, 16 h; series mostly up to 83.3 µM
Procedure, shortened: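 Viability counter-read: CellTiter-Glo luminescence (30 min, room temperature) in the same p53RE-bla plates. These plates had been exposed to compounds for 16 h at 37 C.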

[4] = qHTS assay for small molecules that induce genotoxicity in human embryonic kidney cells expressing luciferase-tagged ATAD5 - cell viability (AID 651634; calls by dose curve; also: nearly all actives have a fitted effect of over 25% in size); settings: HEK293T ATAD5-luc cells viability, CellTiter-Fluor, 15.5 h; series mostly up to 83.3 µM
Procedure, shortened: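 HEK293T ATAD5-luc cells, 2,000/well; compound 15.5 hr, 37C/5% CO2; CellTiter-Fluor 30 min, 37C; fluorescence read.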

[5] = qHTS assay for small molecule disruptors of the mitochondrial membrane potential - cell viability (AID 720634; calls by dose curve;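 also: human HepG2 liver cancer cells; nearly all actives have a fitted effect of over 20% in size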); settings: HepG2 viability, ATP luminescence (CellTiter-Glo), 1 h; series mostly up to 83.2 µM
Procedure, shortened: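 Luminescence from CellTiter-Glo (ATP content) gave viability in HepG2 cells, read in the same wells as the MMP dye assay after 1 hr compound exposure at 37 C.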

[6] = qHTS assay for small molecule disruptors of the mitochondrial membrane potential (AID 720635); settings: HepG2 mitochondrial membrane potential, Mito-MPS dye ratio; series mostly up to 83.2 µM
Procedure, shortened: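 Mitochondrial membrane potential tracked with Mito-MPS dye, red aggregates (ex 540/em 590 nm) against green monomers (ex 490/em 535 nm). Compound treatment 1 hr at 37C, dye 30 min in HepG2.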

[7] = qHTS assay to test for compound auto fluorescence at 590 nm (red) in HepG2 cells (AID 720674); settings: HepG2 autofluorescence, red 540/590 nm, 1 h; series mostly up to 46 µM
Procedure, shortened: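 Red autofluorescence (Ex/Em 540/590 nm, Rose Bengal sodium equivalents) was measured in HepG2 cells, 2,000 per well in MEM plus 10% FBS, plated overnight at 37 C. Readings were taken 1 hr after adding 23 nL compound or DMSO, at 37 C and 5% CO2.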

[8] = qHTS assay to test for compound auto fluorescence at 535 nm (green) in HepG2 cells (AID 720675); settings: green autofluorescence 485/535 nm, 1 h; series mostly up to 46 µM
[9] = qHTS assay to test for compound auto fluorescence at 460 nm (blue) in HEK293 cells (AID 720678); settings: blue autofluorescence 405/460 nm; series mostly up to 46 µM
Procedure, shortened: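 After cell attachment (4-5 hr, 37C), compounds were pinned onto HEK293 monolayers in 10% dialyzed FBS medium. The blue channel (405/460 nm) was read following overnight culture. Equivalency was calculated against triamterene.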

[10] = qHTS assay to test for compound auto fluorescence at 590 nm (red) in HEK293 cells (AID 720679); settings: red autofluorescence 540/590 nm; series mostly up to 46 µM
Procedure, shortened: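 Plates of HEK293 cells (10% dialyzed FBS) are treated with 23 nL compound or DMSO vehicle after a 4-5 hr attachment period, incubated overnight at 37C, and read for red fluorescence at 540/590nm.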

[11] = qHTS assay to test for compound auto fluorescence at 535 nm (green) in HEK293 cells (AID 720680); settings: green autofluorescence 485/535 nm; series mostly up to 46 µM
[12] = qHTS assay to test for compound auto fluorescence at 460 nm (blue) in HEK293 cell free culture (AID 720681); settings: cell-free medium, autofluorescence 405/460 nm (blue); series mostly up to 46 µM
Procedure, shortened: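 Blue fluorescence (Ex 405/Em 460 nm, triamterene-equivalent) was read immediately after pin transfer of compound or DMSO into medium (DMEM, 10% FBS) without cells.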

[13] = qHTS assay to test for compound auto fluorescence at 535 nm (green) in HEK293 cell free culture (AID 720682); settings: cell-free medium, green autofluorescence 485/535 nm; series mostly up to 46 µM
Procedure, shortened: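 Each library compound, or DMSO control, is added by pintool to medium alone, comprising DMEM and 10% FBS. Emission at 535 nm following 485 nm excitation is quantified against fluorescein.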

[14] = qHTS assay to test for compound auto fluorescence at 590 nm (red) in HEK293 cell free culture (AID 720683); settings: cell-free medium autofluorescence, Ex540/Em590 red; series mostly up to 46 µM
Procedure, shortened: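 Red-channel autofluorescence of compounds in culture medium (DMEM, 10% FBS), no cells, measured at 540/590 nm. Rose Bengal sodium is the reference fluorophore for equivalence.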

[15] = qHTS assay to test for compound auto fluorescence at 590 nm (red) in HepG2 cell free culture (AID 720684); settings: cell-free medium autofluorescence, red 540/590 nm; series mostly up to 46 µM
Procedure, shortened: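 No cells present: MEM + 10% FBS only. Compound pinned in, red label read (540/590 nm). Activity = fluorescence equivalent to Rose Bengal sodium.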

[16] = qHTS assay to test for compound auto fluorescence at 460 nm (blue) in HepG2 cell free culture (AID 720685); settings: Cell-free culture medium, blue autofluorescence 405/460 nm; series mostly up to 46 µM
Procedure, shortened: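 Cell-free plates of MEM plus 10% FBS received 23 nL compound or DMSO vehicle; blue-channel (405/460 nm) intensity scored against triamterene as reference fluorophore.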

[17] = qHTS assay to test for compound auto fluorescence at 535 nm (green) in HepG2 cell free culture (AID 720686); settings: Cell-free medium, green autofluorescence 485/535 nm; series mostly up to 46 µM
[18] = qHTS assay to test for compound auto fluorescence at 460 nm (blue) in HepG2 cells (AID 720687); settings: autofluorescence 405/460 nm, 1 h; series mostly up to 46 µM
Procedure, shortened: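 Blue-channel autofluorescence (Ex/Em 405/460 nm, triamterene-equivalent) was measured after 1 hr compound exposure at 37 C, 5% CO2. Cells were HepG2, plated overnight at 37 C in MEM plus 10% FBS.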

[19] = target: Glucocorticoid receptor (Homo sapiens) (UniProt P04150); test: qHTS assay to identify small molecule agonists of the glucocorticoid receptor (GR) signaling pathway (AID 720691; active = well fitted activation curve with a large enough effect in the signal ratio in the repeat runs, not every such curve was filed as active; the % refers to the signal ratio); settings: GR-bla HeLa, beta-lactamase reporter ratio, 18 h; series mostly up to 62.4 µM
Glucocorticoid receptor (Homo sapiens), sequence (P04150 whole entry, looked up): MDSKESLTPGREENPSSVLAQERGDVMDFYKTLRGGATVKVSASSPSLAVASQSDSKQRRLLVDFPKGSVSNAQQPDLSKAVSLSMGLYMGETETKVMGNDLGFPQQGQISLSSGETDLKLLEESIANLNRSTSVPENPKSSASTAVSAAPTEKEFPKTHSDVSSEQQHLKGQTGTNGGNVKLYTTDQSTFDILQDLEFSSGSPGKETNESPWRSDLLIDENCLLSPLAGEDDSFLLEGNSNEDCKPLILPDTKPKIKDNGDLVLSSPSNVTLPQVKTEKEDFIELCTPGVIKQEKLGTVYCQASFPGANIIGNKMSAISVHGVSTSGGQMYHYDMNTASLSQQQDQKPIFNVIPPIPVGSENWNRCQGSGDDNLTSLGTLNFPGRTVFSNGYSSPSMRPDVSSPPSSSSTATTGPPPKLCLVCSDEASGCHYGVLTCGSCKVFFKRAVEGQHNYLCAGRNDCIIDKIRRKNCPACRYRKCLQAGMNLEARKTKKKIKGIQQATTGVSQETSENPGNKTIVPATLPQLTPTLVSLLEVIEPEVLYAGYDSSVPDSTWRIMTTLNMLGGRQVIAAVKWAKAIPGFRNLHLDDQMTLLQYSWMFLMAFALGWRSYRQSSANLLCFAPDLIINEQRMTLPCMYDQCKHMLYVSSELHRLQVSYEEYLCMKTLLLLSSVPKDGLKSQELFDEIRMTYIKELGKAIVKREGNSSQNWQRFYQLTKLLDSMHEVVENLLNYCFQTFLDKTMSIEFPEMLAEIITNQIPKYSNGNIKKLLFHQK
Procedure, shortened: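 HeLa GR-bla reporter line; cells pre-incubated 4 h, compound in DMSO 18 h at 37 C; LiveBLAzer B/G FRET substrate 2 h RT; fluorescence intensity read-out.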

[20] = target: Glucocorticoid receptor (Homo sapiens) (UniProt P04150); test: qHTS assay to identify small molecule antagonists of the glucocorticoid receptor (GR) signaling pathway (AID 720692; active = well fitted inhibition curve with a large enough effect in the signal ratio in the repeat runs, not every such curve was filed as active; the % refers to the signal ratio); settings: GR-bla HeLa, beta-lactamase FRET ratio, dexamethasone-stimulated, 18 h; series mostly up to 58.5 µM
Procedure, shortened: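 Read-out: beta-lactamase FRET substrate fluorescence, 2 h at room temperature, in HeLa cells stably carrying a GRE-driven bla reporter. Compounds were co-incubated with 5 nM dexamethasone agonist (final) for 18 h at 37 C.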

Measured: Potency

CN(C(=O)c1c(O)c2ccccc2n(C)c1=O)c1ccccc1
inactive: all assays above

NS(=O)(=O)c1ccccc1Cl
not listed: [19] | [20]
inactive: all other assays above

CCCCOCCOCCOCCCC
inactive: all assays above

CC(C(=O)O)c1ccc(CC2CCCC2=O)cc1 (stereo not given)
not listed: [19] | [20]
inactive: all other assays above

O=C(O)CNC(=O)c1ccc([N+](=O)[O-])cc1
not listed: [19] | [20]
inactive: all other assays above

C=CCS(=O)(=O)O
not listed: [15] | [20]
inactive: all other assays above

CCCc1cc(C(N)=S)ccn1
not listed: [16] | [20]
inactive: all other assays above
